# From PubChem BioAssay
# KDM5B inhibitor – inhibitors of human KDM5B histone demethylase; KDM5B demethylase, FDH-coupled NADH fluorescence (FDH is formaldehyde dehydrogenase); Potency, µM (series often up to 57.7 µM), hits mostly inhibitors; 220,000 compounds, 2.6% hits; AID 1347165; active = well fitted inhibition curve with a large enough effect; note: 0% is about no effect; nearly all actives have a fitted effect of over 70% in size
#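 qHTS format, multiple compound concentrations. Buffer 50 mM HEPES pH 7.5/0.01% Tween-20; 200 nM KDM5BΔAP final; 10 min compound preincubation; substrate-mix levels 12.5 µM peptide, 25 µM α-KG, 0.25 mM NAD⁺; 30 min RT; ΔRFU.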
# The depositor's hits bear a star; i = inactive. This excerpt belongs to a sample that is enriched for hits. Potency is the fitted concentration of half-maximal effect.
SMILES,KDM5B inhibitor
N#CC(C(=O)Nc1ccccc1Cl)C(=O)c1cccc(Cl)c1 (configuration not stated),i
COc1ccc(S(=O)(=O)Cc2nnnn2-c2cccc(C(F)(F)F)c2)cc1,i
Cc1noc2ncnc(N3CCN(Cc4ccc(F)c(F)c4)C(CCO)C3)c12 (configuration not stated),i
c1ccc(-c2ccc(CNC3CC3)cc2)cc1,i
O=C(Nc1ccc2c(c1)OCCCO2)c1ccccc1SCc1ccsc1,i
COC(=O)[C@@H]1Cc2nc[nH]c2CN1Cc1ccc(OC)c2ccccc12,32µM*
COc1ccc(C(=O)NC[C@H]2O[C@@H](CC(=O)N3CCN(c4ccccn4)CC3)[C@H](O)[C@@H]2O)cc1,i
O=C(O)c1ccc(Sc2ccccc2C(=O)O)c([N+](=O)[O-])c1,i
COc1cccc(NC(=O)c2ccc3c(c2)NC(C)(CNc2ccccc2)CO3)c1 (configuration not stated),13µM*
Cc1ccc(S(=O)(=O)N(C)C)cc1C(=O)NC(c1ccc2c(c1)OCCO2)C(C)C (configuration not stated),i
CCOC(=O)C1CCN(Cc2cc(=O)oc3ccc(O)cc23)CC1,i
CCCc1noc(-c2ccn3c(CNC(=O)Cc4ccccc4OC)nnc3c2)n1,18µM*
CSCC(=O)NCc1ccc(CN2CCCC2)cc1,i
Cc1noc2c(N(C)C)cc(-c3cccs3)nc12,i
Cn1c(=O)c2c(-c3ccccc3)n3c(c2n(C)c1=O)C(c1cccc(Cl)c1)OCC3(C)C (configuration not stated),i
Cc1ccc(NC(=O)COC(=O)c2cccc(O)c2)c(Cl)c1,i
NC(=O)c1cc[nH]c1C1CCCN(C(=O)CCCc2nc3ccccc3s2)C1 (configuration not stated),i
CCCNC(=O)NC(=O)CSc1nc2ccccc2o1,i
Cc1ccc(NC(=O)c2cc(=O)c3ccccc3o2)cc1C,i
COc1ccc(C(=O)Nc2ccc(C(=O)NC(C)(C)C)cc2)cc1,i
CCOC(=O)C1C(=O)C=C(c2ccc(C)cc2)CC1c1ccc(CC)cc1 (configuration not stated),i
COc1ccc(OC2CCN(C3CCCC3)CC2)c(C(=O)NCCCN2CCCC2=O)c1,32µM*
CCCCCNC(=O)Cc1csc2nc(C)c(-c3cc(C)n(-c4cc(F)ccc4C)n3)c(=O)n12,25µM*
CC(=O)N(Cc1cc2ccccc2[nH]c1=O)CC(C)C,i
COCCN1Cc2nc(Nc3ccc(F)c(Cl)c3)ccc2OCC1=O,i
SMILES,KDM5B inhibitor
COC(=O)c1ccc(CNC(C)=O)cc1,i
O=C(Nc1cccc(-c2ccc(N3CCOCC3)nn2)c1)Nc1ccc2c(c1)CCC2,i
Cn1ccc(NC(=O)C2(C)CCCc3cnc(Nc4ccccc4)nc32)n1 (configuration not stated),i
COc1ccc(OC)c(NC(=O)Cc2c(C)c3ccc(OC)cc3oc2=O)c1,i
CC(C)Cc1cc(C(=O)N2C[C@H](C3CC3)[C@@H](N)C2)n(C)n1,i
O=C(NC1CC1)c1ccc(NS(=O)(=O)c2ccccc2C(F)(F)F)cc1,i
O=c1cc(-c2ccccn2)oc2c(-c3ccc(CO)cc3)nccc12,28µM*
COc1ccc(OC)c(NC(=O)Cn2c(-c3ccc(Cl)cc3)nc(C)c(CCO)c2=O)c1,25µM*
Cc1cc2oc(C(=O)Nc3cccc(C(F)(F)F)c3)cc(=O)c2cc1C,i
COc1ccc2nc(NC(=O)c3cc(=O)c4ccc(C)cc4o3)sc2c1,i
O=C(Nc1ccc2c(c1)CN(Cc1ccc(Cl)cc1)C(=O)CO2)c1ccccc1,i
CCc1ccc(C(=O)NCc2ccco2)cc1,i
CCC(C)C(NC(=O)C(C)NC(=O)CNC(=O)CNC(=O)OCc1ccccc1)C(N)=O (configuration not stated),i
CN(CCOc1ccccc1)c1nc(-c2cccnc2)nc2ccccc12,i
CCn1c(CO)nnc1C1CC(NC(=O)c2oc3cc(OC)ccc3c2C)C1 (configuration not stated),28µM*
CCOC(=O)C1CCN(Cc2nnc3cc(-c4nc(-c5ccccc5)no4)ccn23)CC1,i
CCCN(C)c1nccnc1OC1CCN(C(=O)c2ccc(OC)nc2OC)C1 (configuration not stated),i
Cc1cc(C)c(NC(=O)Cc2c[nH]c3ccccc23)c(Cl)c1,i
Cc1ccc(NC(=O)Cn2nc3n(c2=O)CCCC3)cc1,i
COC[C@@H]1CN(c2cnccn2)C[C@H]1C(=O)NCc1ccccc1OC,22µM*
O=C(NCc1ccc(F)cc1)c1ccc2nccn2c1,28µM*
S=C(NCc1ccccc1)NC1CC1,i
COc1cncc(Nc2ncc(-c3cccc(F)c3)c3c2OCC3)c1,32µM*
CC(NC(C)C1CC2CCC1C2)C(=O)N(C)Cc1cccc(F)c1 (configuration not stated),i
Cc1nc2scc(CC(=O)NCC(C)C)n2c(=O)c1-c1cc(C)n(-c2ccc(C(C)C)cc2)n1,28µM*
SMILES,KDM5B inhibitor
CCc1noc(-c2ccn3c(CNC(=O)c4ccccc4C)nnc3c2)n1,i
Cc1ccc(NC(=O)Cn2nc3c(cc2=O)CCCCC3)cc1C,i
CCc1cccc(Nc2nc(CSc3ccc(Cl)cc3)nc3sc4c(c23)CCC4)c1,i
COc1ccc(C2Cn3cnc(C(=O)N4CCC(C(=O)NCc5cccnc5)CC4)c3CO2)cc1 (configuration not stated),i
O=C(CSc1nc2ccccc2o1)Nc1nc(-c2ccc(Br)cc2)cs1,i
Cc1c(Cl)cccc1NC(=O)Cn1c(C)cc2nc3n(c(=O)c21)CCCCC3,i
CCCNC(=O)CSc1nnc(-c2cccnc2)o1,i
COCCNC(=O)c1ccc2c(c1)N(C)C(CC(=O)NCC(F)(F)F)CO2 (configuration not stated),20µM*
CN(C)CC(=O)N1CC(F)(F)C[C@H]1c1nc(C2CC2)no1,i
COc1ccc(NC(=O)N2CCC(NS(=O)(=O)c3cc(Cl)ccc3OC)CC2)cc1,i
O=C1Nc2ccccc2OCC12CCN([S+](=O)([O-])c1cccs1)CC2,i
COc1ccc(C2CC(=O)Nc3c2c(=O)nc(SC)n3C)c(OC)c1 (configuration not stated),i
COc1ccc(CN2CCN(Cc3ccc(OCc4ccncc4)cc3)CC2)cc1,i
COc1ccc(-c2ccc3c(n2)CN(Cc2ccc(F)cc2)C(=O)CO3)cc1,22µM*
COc1cc(NS(=O)(=O)c2cccc(Cl)c2Cl)c(C(=O)O)cc1OC,i
COc1ccc(CC(=O)N[C@@H]2CN(c3ccncn3)C[C@H]2CN(C)C)cc1OC,i
COc1cc(F)cc(-c2ccc(COc3ccc4c(cnn4CCC(=O)O)c3)cc2)c1,i
O=C(NC1CCCCC1)c1ccc2c(Cl)c3c(nc2c1)CCC3,i
COc1ccc(-c2nnc(C[C@@H]3C[C@@H](C(C)C)[C@H](CN4CCN(CCO)CC4)C=C3C)o2)cc1,i
NC(=O)CC1CCN(C(=O)c2cc(=O)c3ccccc3o2)CC1,i
CN(C)C[C@@H]1CN(c2ncccn2)C[C@H]1NC(=O)c1cc2ccccc2[nH]1,28µM*
O=c1c2ccc(Cl)cc2ncn1Cc1ncc(-c2ccc(Cl)cc2)o1,i
O=S(=O)(c1ccc(N2CCN(Cc3cccc4ccccc34)CC2)nc1)N1CCCC1,i
CCCc1c(C)c2ccc(OCC(=O)c3ccccc3)cc2oc1=O,i
Cc1ccc(C(NC(=O)Cc2cccs2)C(=O)Nc2ccc3c(c2)OCCO3)cc1 (configuration not stated),i
CC(=O)c1c(C)[nH]c(C(=O)C(C)OC(=O)c2ccc(F)cc2Cl)c1C (configuration not stated),i
CCc1noc(-c2cn(C3CCN(C(=O)c4sccc4C)CC3)nn2)n1,i
